Test results published in PubChem BioAssay AID504942 (Broad Institute, 2011).
Results with a measured potency or affinity are listed apart. Calls of active or inactive are those of the source. The rule behind the calls is not given here.

Experiment: toxicity to human HeLa cells – cell-based, 48 h, plate reader, cherry-picks, cytotoxicity control, dose response (AID 504942)

N#CC1C(C#N)C2CCC1C1C2N1c1ccccc1 (stereo unspecified)
outcome: inactive
